Assay results published in the supplement of paper PMC10849652.
The full data set covers some 8,800 targets. This sample favours those with a hit. About 0.5% of all pairs of compound and target were hits.

Columns and labels:
Experiment in all cases: log2 fold change, soluble protein after heating vs DMSO (PISA); higher = thermal stabilisation; K562 lysate, 10 uM; active = over 0.2 and 3.5 SD of the protein, either way, in both replicates (recomputed)
[1] = compound: C1=CC=C(C=C1)[C@H](COC2=CC3=C(C=C2)NC(=O)N3)NC(=O)C4=CC=CN(C4=O)CC5=CC(=C(C=C5)F)F
In short: (§1)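 A 30 min treatment with 10 μM compound was applied to crude K562 extract at 1 mg/mL protein in PBS pH 7.4 with 1 mM MgCl2. Heating for 3 min spanned 48°C-58°C, after which aliquots were pooled, adjusted to 0.5% NP-40 at 4°C and spun at 21,000xg for 90 min. TMTpro 16plex LC-MS/MS of the supernatant, with channel sums equalised, gave values recorded as log-two fold change in thermal stability against solvent controls, from duplicates.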

[2] = compound: CC1=C(SC2=C1C(=N[C@H](C3=NN=C(N32)C)CC(=O)N)C4=CC=C(C=C4)Cl)C
In short: as §1

[3] = compound: CC1=C2C(=CC=C1)N=C(N(C2=O)C3=CC=CC=C3C)CN4C=NC5=C(N=CN=C54)N
In short: as §1

[4] = compound: Cc1sc2c(c1C)C(c1ccc(Cl)cc1)=N[C@@H](CC(=O)OC(C)(C)C)c1nnc(C)n1-2
In short: as §1

[5] = compound: c1ccc([C@@H]2C[C@H]2NC2CCNCC2)cc1
In short: as §1

Measured: log2 fold change

CXXC1 isoform 2 (UniProt Q9P0U4)
Chain of UniProt Q9P0U4 (Q9P0U4 whole entry, looked up): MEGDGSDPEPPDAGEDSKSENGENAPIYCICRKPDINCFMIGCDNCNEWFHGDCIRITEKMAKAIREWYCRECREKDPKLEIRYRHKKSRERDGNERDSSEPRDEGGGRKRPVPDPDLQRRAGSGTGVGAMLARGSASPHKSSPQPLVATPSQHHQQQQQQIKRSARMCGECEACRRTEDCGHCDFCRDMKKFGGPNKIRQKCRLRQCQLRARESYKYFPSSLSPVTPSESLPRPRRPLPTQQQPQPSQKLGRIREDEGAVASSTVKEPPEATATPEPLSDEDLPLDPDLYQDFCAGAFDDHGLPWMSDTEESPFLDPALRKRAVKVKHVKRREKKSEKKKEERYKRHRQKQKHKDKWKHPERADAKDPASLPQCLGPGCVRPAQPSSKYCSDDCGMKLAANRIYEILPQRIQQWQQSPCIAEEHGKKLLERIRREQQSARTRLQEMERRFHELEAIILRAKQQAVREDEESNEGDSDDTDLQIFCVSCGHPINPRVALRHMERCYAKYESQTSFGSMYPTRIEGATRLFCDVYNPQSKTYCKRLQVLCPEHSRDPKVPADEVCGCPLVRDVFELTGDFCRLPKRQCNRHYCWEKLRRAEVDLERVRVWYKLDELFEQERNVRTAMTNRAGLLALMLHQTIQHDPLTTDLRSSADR
inactive: [1] 0.006 | [2] 0.07 | [3] 0.032 | [4] -0.173 | [5] 0.029

COX20 isoform 2 (UniProt Q5RI15)
Chain of UniProt Q5RI15 (Q5RI15 whole entry, looked up): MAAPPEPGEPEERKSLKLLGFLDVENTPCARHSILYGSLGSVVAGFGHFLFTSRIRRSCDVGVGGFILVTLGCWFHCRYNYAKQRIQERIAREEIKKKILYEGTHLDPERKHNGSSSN
inactive: [1] 0.01 | [2] -0.047 | [3] -0.092 | [4] 0.001 | [5] 0.23

CMPK2 (UniProt Q5EBM0)
Chain of UniProt Q5EBM0 (Q5EBM0 whole entry, looked up): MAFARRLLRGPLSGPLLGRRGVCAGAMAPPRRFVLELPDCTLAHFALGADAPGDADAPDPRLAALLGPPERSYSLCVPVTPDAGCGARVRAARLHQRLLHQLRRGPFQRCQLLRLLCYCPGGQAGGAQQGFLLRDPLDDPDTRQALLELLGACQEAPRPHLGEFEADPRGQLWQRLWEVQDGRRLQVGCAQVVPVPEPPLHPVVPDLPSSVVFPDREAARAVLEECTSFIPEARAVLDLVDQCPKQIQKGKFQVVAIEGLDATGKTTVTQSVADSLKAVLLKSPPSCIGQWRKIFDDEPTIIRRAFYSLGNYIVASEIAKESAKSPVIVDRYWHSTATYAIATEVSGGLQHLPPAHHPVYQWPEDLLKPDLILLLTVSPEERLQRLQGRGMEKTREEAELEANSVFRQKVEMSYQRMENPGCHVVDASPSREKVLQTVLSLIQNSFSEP
inactive: [1] 0.008 | [2] 0.091 | [3] -0.024 | [4] 0.039 | [5] -0.098

DDB2 (UniProt Q92466)
Chain of UniProt Q92466 (Q92466 whole entry, looked up): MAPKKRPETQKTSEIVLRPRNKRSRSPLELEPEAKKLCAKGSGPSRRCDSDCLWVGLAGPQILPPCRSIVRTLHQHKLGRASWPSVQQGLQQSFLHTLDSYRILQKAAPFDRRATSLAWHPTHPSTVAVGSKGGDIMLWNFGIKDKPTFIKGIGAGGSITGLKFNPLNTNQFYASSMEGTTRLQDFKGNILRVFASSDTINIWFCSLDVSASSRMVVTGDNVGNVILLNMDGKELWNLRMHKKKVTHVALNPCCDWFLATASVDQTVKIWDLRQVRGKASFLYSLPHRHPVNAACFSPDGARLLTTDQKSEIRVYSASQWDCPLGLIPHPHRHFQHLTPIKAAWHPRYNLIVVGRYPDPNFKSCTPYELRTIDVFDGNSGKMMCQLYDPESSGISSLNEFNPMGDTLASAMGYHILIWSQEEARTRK
inactive: [1] -0.025 | [2] -0.026 | [3] 0.034 | [4] -0.027 | [5] 0.006

DNAAF5 (UniProt Q86Y56)
Chain of UniProt Q86Y56 (Q86Y56 whole entry, looked up): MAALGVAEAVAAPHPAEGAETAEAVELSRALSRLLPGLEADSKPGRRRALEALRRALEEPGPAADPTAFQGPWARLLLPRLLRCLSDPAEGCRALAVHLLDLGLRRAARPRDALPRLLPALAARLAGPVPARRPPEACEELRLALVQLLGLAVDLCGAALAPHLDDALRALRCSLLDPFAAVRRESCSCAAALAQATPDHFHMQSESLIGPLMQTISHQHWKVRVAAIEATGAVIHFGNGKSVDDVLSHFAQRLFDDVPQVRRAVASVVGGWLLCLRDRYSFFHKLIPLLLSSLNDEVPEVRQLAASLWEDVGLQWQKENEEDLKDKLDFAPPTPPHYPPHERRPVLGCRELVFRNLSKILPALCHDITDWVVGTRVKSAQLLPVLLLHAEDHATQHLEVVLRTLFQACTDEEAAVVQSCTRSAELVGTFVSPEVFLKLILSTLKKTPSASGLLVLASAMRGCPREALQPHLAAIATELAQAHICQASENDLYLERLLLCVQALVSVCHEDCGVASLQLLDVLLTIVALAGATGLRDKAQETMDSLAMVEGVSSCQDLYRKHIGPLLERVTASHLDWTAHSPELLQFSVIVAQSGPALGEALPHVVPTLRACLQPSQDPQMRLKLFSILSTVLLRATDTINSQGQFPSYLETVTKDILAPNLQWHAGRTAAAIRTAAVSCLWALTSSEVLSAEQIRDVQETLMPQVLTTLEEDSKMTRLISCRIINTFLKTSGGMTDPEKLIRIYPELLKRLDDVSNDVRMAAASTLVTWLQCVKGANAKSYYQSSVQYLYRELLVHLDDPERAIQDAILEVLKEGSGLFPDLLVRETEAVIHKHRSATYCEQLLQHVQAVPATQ
inactive: [1] -0.054 | [2] 0.038 | [3] -0.005 | [4] 0.016 | [5] 0.064

CMBL (UniProt Q96DG6)
Chain of UniProt Q96DG6 (Q96DG6 whole entry, looked up): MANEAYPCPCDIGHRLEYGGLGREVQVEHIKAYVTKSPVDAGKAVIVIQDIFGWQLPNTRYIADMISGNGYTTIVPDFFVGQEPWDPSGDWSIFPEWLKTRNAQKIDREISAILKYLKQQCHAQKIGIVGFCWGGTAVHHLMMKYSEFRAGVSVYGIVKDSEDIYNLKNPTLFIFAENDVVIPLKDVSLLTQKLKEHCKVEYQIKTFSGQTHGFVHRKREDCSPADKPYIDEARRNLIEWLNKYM
inactive: [1] -0.01 | [2] -0.011 | [3] -0.027 | [4] -0.041 | [5] -0.078

DDX4 (UniProt Q9NQI0)
Chain of UniProt Q9NQI0 (Q9NQI0 whole entry, looked up): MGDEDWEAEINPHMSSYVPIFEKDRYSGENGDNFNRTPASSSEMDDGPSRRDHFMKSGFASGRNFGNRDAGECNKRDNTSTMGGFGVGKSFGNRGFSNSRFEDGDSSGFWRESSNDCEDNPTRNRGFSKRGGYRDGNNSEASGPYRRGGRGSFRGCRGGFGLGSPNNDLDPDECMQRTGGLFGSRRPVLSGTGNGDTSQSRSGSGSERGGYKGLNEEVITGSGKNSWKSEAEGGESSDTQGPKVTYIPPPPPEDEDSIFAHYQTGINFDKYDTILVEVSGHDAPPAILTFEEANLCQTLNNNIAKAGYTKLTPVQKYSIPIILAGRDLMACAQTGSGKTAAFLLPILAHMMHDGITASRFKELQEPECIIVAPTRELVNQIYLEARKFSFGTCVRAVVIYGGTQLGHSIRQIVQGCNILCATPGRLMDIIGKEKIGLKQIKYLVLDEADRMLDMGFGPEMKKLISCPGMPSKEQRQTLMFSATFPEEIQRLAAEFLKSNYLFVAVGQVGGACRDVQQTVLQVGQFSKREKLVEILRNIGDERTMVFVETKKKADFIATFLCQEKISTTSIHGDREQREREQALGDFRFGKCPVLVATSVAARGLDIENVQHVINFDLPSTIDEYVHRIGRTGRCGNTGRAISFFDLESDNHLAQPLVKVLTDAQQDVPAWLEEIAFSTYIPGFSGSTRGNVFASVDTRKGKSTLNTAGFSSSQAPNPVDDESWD
inactive: [1] -0.047 | [2] 0.007 | [3] -0.004 | [4] 0.049 | [5] -0.265

CSNK2B (UniProt P67870)
Chain of UniProt P67870 (P67870 whole entry, looked up): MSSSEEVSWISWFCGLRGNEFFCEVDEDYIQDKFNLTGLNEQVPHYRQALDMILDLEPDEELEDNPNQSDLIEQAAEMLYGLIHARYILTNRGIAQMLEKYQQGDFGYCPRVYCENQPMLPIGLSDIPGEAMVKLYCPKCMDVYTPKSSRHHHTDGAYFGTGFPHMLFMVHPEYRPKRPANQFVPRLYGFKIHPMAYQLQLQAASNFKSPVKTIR
inactive: [1] -0.02 | [2] 0.024 | [3] -0.068 | [4] 0.03 | [5] -0.016

CLP1 (UniProt Q92989)
Chain of UniProt Q92989 (Q92989 whole entry, looked up): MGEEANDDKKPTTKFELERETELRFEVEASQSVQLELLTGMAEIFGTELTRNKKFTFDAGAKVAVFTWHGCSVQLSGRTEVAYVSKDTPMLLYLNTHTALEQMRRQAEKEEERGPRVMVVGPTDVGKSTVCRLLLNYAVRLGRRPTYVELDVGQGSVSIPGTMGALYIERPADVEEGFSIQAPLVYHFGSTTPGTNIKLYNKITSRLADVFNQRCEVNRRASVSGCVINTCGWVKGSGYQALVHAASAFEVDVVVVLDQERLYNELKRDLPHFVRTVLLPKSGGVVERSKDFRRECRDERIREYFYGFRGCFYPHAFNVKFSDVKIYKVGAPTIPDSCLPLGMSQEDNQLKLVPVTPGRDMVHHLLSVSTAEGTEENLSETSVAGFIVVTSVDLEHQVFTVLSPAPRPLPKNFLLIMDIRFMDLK
inactive: [1] -0.023 | [2] -0.002 | [3] -0.023 | [4] 0.026 | [5] -0.1
